What was measured:
[1] = target: T1, Aspartate--tRNA(Asp/Asn) ligase (Mycobacterium tuberculosis (strain ATCC 25618 / H37Rv)) (UniProt P9WFW3); experiment: Assay for Asp RNA synthetase-1 from Mycobacterium tuberculosis; assay type: functional; design: scale not given: direction of the effect not stated beside the values; conditions: 30 µM; note: in the data most compounds retested in dose-response had high values
T1 sequence (whole entry): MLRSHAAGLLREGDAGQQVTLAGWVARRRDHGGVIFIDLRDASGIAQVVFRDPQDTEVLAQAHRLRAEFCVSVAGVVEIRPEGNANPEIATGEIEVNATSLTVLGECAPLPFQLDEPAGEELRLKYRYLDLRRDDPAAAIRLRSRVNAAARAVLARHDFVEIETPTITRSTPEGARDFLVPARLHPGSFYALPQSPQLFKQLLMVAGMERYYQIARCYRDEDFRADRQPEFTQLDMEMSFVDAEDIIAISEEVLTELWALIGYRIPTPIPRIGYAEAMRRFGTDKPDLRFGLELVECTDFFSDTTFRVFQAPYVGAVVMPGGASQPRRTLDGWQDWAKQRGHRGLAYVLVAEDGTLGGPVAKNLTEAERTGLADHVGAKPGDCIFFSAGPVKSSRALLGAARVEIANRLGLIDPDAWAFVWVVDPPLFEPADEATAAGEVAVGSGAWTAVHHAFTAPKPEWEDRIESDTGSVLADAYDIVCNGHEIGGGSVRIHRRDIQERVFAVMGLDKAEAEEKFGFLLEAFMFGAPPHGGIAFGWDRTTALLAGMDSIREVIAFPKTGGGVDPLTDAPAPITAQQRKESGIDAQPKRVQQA

[2] = target: Shiga toxin 2 (Escherichia coli O157:H7) (UniProt P09385+P09386); experiment: E. coli 0.157:H7 Shiga Toxin SOP - stx2 screening assay; assay type: functional; design: scale not given: direction of the effect not stated beside the values; conditions: 30 µM

COc1ccc(CN2C[C@@H]3CCCO[C@@H]3[C@H](NS(C)(=O)=O)C2)cc1
Percent Effect [1]: 5.42% | Percent Effect [2]: -24%

O=C(Cc1ccc2c(c1)OCCO2)NC1CCCC1
Percent Effect [1]: -0.698% | Percent Effect [2]: 3.29%

O=C(NCC(O)c1ccc(F)c(F)c1)c1cccnc1OCC(F)(F)F (stereo unspecified)
Percent Effect [1]: -1.66% | Percent Effect [2]: -9.04%

Cc1ccc(CN2CC(C(=O)Nc3ccccc3)C3(CCOCC3)C2)s1 (stereo unspecified)
Percent Effect [1]: 8.04% | Percent Effect [2]: -1.18%

COc1cccc(C2CCCN2C(=O)c2cc3c([nH]c2=O)CCC3)c1 (stereo unspecified)
Percent Effect [1]: 1.28% | Percent Effect [2]: -5.59%

NC(=O)C(CNC(=O)COCC(F)(F)F)Cc1ccc(F)cc1 (stereo unspecified)
Percent Effect [1]: 0.689% | Percent Effect [2]: 4.66%

COc1ccc(-c2nc(CN3CCCC3Cn3cccn3)no2)cc1 (stereo unspecified)
Percent Effect [1]: -3.19% | Percent Effect [2]: -24.1%

CC(=O)NC1CCCN(C(=O)NCc2ccc(-c3ccn[nH]3)cc2)C1 (stereo unspecified)
Percent Effect [1]: -1.85% | Percent Effect [2]: 1.62%

Cc1ccc(NC(=O)C2=CN=S=N2)cc1
Percent Effect [1]: -2.07% | Percent Effect [2]: -19.2%

O=C(NC1COC2(CCN(Cc3ccccn3)CC2)C1)c1ccccn1 (stereo unspecified)
Percent Effect [1]: -7.74% | Percent Effect [2]: -29.1%

O=C(c1cnoc1)N1CCC[C@]2(C[C@H](Oc3ncccc3F)CO2)C1
Percent Effect [1]: -2.03% | Percent Effect [2]: -8.52%

Cc1ccc2c(c1)CN(C(=O)C1CCCCC1)C(CN(C)C)CO2 (stereo unspecified)
Percent Effect [1]: 1.26% | Percent Effect [2]: 2.56%

CCN(CC)c1ccc(NS(=O)(=O)c2cnn(C)c2)cn1
Percent Effect [1]: 2.14% | Percent Effect [2]: -30.7%

Cc1nc(COC[C@@H]2CC[C@H]3[C@H](CCN3c3ncccn3)O2)cs1
Percent Effect [1]: 1.87% | Percent Effect [2]: -14.4%

Cc1noc(C)c1CCC(=O)NC(C)c1nnc2n1CCC2 (stereo unspecified)
Percent Effect [1]: -0.635% | Percent Effect [2]: -3.03%

CN(C)C(=O)CS(=O)(=O)Cc1cc(Cl)c2c(c1)OCO2
Percent Effect [1]: 0.927% | Percent Effect [2]: 25.6%

CN(Cc1nccn1CC(F)(F)F)C(=O)c1ccc(F)cc1F
Percent Effect [1]: 1.98% | Percent Effect [2]: 9.03%

CC(C)Cc1noc(CN2CCC(NC(=O)c3cccs3)CC2)n1
Percent Effect [1]: 1.37% | Percent Effect [2]: -32.8%

COCc1ccccc1NC(=O)[C@@H]1CCCN1C(=O)c1ccco1
Percent Effect [1]: -0.557% | Percent Effect [2]: -2.06%

O=C(CC1CC1)NCc1cn2c(n1)CN(CC1CC1)CC2
Percent Effect [1]: 4.87% | Percent Effect [2]: -4.42%

Cc1cc(NC(=O)NCC(O)c2ccc(Cl)cc2Cl)n(C)n1 (stereo unspecified)
Percent Effect [1]: -2.66% | Percent Effect [2]: 24.8%

CC(=O)N1CCC(c2ccnc(Nc3cnccn3)n2)C1 (stereo unspecified)
Percent Effect [1]: 1.13% | Percent Effect [2]: -14.2%

O=C(c1ccnnc1)N1C[C@@H](OCC2CCOCC2)[C@H]2OCCC[C@H]21
Percent Effect [1]: -5.57% | Percent Effect [2]: -14.6%

COCCN1C(=O)[C@]2(CC[C@@H]3CN(C(=O)NC4CCCC4)C[C@@H]32)N=C1C
Percent Effect [1]: 0.379% | Percent Effect [2]: -4.86%

COCCN1CCC(CN(CC2CCCO2)C(=O)COC)CC1 (stereo unspecified)
Percent Effect [1]: -4.26% | Percent Effect [2]: -0.207%

Cc1cccc(CN2CCC3(CCCN(C(=O)c4ccsc4)C3)C2=O)n1 (stereo unspecified)
Percent Effect [1]: -2.4% | Percent Effect [2]: -10.9%

NC(=O)c1cccc(CC2CCN(C(=O)CCCN3CCOCC3)C2)c1 (stereo unspecified)
Percent Effect [1]: 6.21% | Percent Effect [2]: -6.5%

Cn1cccc1C(=O)N1CCN(Cc2ccncc2)c2ncccc2C1
Percent Effect [1]: 0.0582% | Percent Effect [2]: -10%

Fc1ccc(CN2CCCC2Cn2cccn2)c2ncccc12 (stereo unspecified)
Percent Effect [1]: -2.13% | Percent Effect [2]: -3.45%

NCc1cn(-c2ccccc2C(=O)NCc2cccc(Cl)c2)cn1
Percent Effect [1]: -0.574% | Percent Effect [2]: 40.7%

c1ccc(-c2cnc(CN3CCn4c(nnc4C4CC4)C3)o2)cc1
Percent Effect [1]: 0.278% | Percent Effect [2]: 23.8%

CNc1cc(CNC(=O)c2ccccc2)nc(-c2ccncc2)n1
Percent Effect [1]: -4.09% | Percent Effect [2]: 11.3%

CCn1c(C)nnc1CN(C)C1CCN(Cc2cnc(C)cn2)C1 (stereo unspecified)
Percent Effect [1]: 2.78% | Percent Effect [2]: -19%

CN(C)CC1(O)CCN(S(=O)(=O)c2ccc(F)cc2)C1 (stereo unspecified)
Percent Effect [1]: -0.491% | Percent Effect [2]: 12.7%

CC(=O)N(Cc1ncc(C)o1)C1CCN(Cc2cccc(C#N)c2)C1 (stereo unspecified)
Percent Effect [1]: 0.127% | Percent Effect [2]: 9.86%

CS(=O)(=O)c1ccc(OCCNCc2cccc(F)c2)cc1
Percent Effect [1]: -5.13% | Percent Effect [2]: -38.6%

c1cnc(N2CCC3(CCN(CC4CC4)CC3)CC2)nc1
Percent Effect [1]: 0.564% | Percent Effect [2]: 6.17%

CC(C)c1nc(C2CCCN(C(=O)c3ccc4[nH]cnc4c3)C2)no1 (stereo unspecified)
Percent Effect [1]: 2.42% | Percent Effect [2]: 0.178%

Cc1nc(NC(=O)CN2CCc3c(nc(C(C)C)n3C)C2)sc1C
Percent Effect [1]: -4.32% | Percent Effect [2]: 5.46%

CN(CCOc1cccc(CNC(=O)C2CC2)c1)C1CCOCC1
Percent Effect [1]: -1.13% | Percent Effect [2]: -0.044%

Cc1cc(C)nc(Nc2cc(C3CCCN(C)C3)nc(C)n2)n1 (stereo unspecified)
Percent Effect [1]: 0.64% | Percent Effect [2]: -0.428%

CC(NC(=O)Nc1cccnc1N1CCCC1)c1nncn1C (stereo unspecified)
Percent Effect [1]: -2.86% | Percent Effect [2]: 7.91%

Cc1cccnc1NC(=O)NCc1ccc(N2CCNC(=O)C2)cc1
Percent Effect [1]: 5.31% | Percent Effect [2]: -63.3%

Cn1ccc(CN2CCC(NC(=O)Cc3ccccc3)CC2)cc1=O
Percent Effect [1]: -3.72% | Percent Effect [2]: 8%

CC(C)CN1CCN(Cc2nc3ccccc3[nH]2)[C@H]2CS(=O)(=O)C[C@H]21
Percent Effect [1]: 4.05% | Percent Effect [2]: -16.9%

O=C(c1nn(-c2ccccc2F)cc1O)N1CCCC1
Percent Effect [1]: 3.09% | Percent Effect [2]: 16%

Cc1nc(C2CCCN2C(=O)c2ccccc2)ncc1C(N)=O (stereo unspecified)
Percent Effect [1]: -3.02% | Percent Effect [2]: -6.25%

COc1cccc(-c2noc(C3CCN(Cc4cn(C)nc4C)C3)n2)c1 (stereo unspecified)
Percent Effect [1]: -1.93% | Percent Effect [2]: -38.8%

COC(=O)c1cc(OCC2CCC2)cc(C(=O)N[C@@H]2CNCC[C@H]2O)c1
Percent Effect [1]: 6.47% | Percent Effect [2]: -42.6%

CC(NC(=O)NCCCOC1CCCCC1)c1nncn1C (stereo unspecified)
Percent Effect [1]: -3.32% | Percent Effect [2]: -6.91%

O=c1[nH]c2c(c(=O)n1C1CCCCC1)CCC2NCCc1ccccc1 (stereo unspecified)
Percent Effect [1]: -2.9% | Percent Effect [2]: 3.31%

c1cnc2c(c1)cc([C@H]1CCCO1)n2CCN1CCCCC1
Percent Effect [1]: -0.551% | Percent Effect [2]: -28.2%

COc1ccc(C2=CCN(C(=O)C3CC(=O)N(C4CC4)C3)CC2)cc1 (stereo unspecified)
Percent Effect [1]: 1.54% | Percent Effect [2]: 2.8%

Cc1cccc(C2(CNC(=O)CCN3C(=O)CCC3=O)CCCC2)c1
Percent Effect [1]: -4.05% | Percent Effect [2]: 9.87%

CN(Cc1ccco1)Cc1ccccc1CNC(=O)c1cc[nH]n1
Percent Effect [1]: 0.435% | Percent Effect [2]: 9.38%

O=C(Nc1cc(F)ccc1OCC1CCCO1)N1CCCC1 (stereo unspecified)
Percent Effect [1]: -3.7% | Percent Effect [2]: 0.98%

O=C(NCC(Cc1cccc(F)c1)N1CCCC1=O)c1cnccn1 (stereo unspecified)
Percent Effect [1]: -5.12% | Percent Effect [2]: -15.9%

N#Cc1ncn(CCC(=O)Nc2c(Cl)cccc2Cl)n1
Percent Effect [1]: 6.68% | Percent Effect [2]: -17.7%

Cc1ccc(C(=O)CCC(=O)N2CCC(c3nncn3C)CC2)cc1
Percent Effect [1]: 2.31% | Percent Effect [2]: -30.7%

O=S(=O)(c1cccs1)N1CCCn2cnc(CN3CCCC3)c2C1
Percent Effect [1]: 6.2% | Percent Effect [2]: -4.47%

Cc1ccc(N2CC[C@H]3O[C@@H](C(=O)NCc4ccco4)CC[C@H]32)nn1
Percent Effect [1]: 12.5% | Percent Effect [2]: -10.5%

CN(C)C(C)(C)CNC(=O)C(C)(C)c1ccccc1F
Percent Effect [1]: -0.279% | Percent Effect [2]: 13.2%

CN1CCCC1c1ccc(C(=O)N2CCc3ccccc3C2)s1 (stereo unspecified)
Percent Effect [1]: -5.54% | Percent Effect [2]: -38.1%

CCN(CC)C1CCN(C(=O)NCc2nncn2CC)CC1
Percent Effect [1]: -0.573% | Percent Effect [2]: -26%

Cc1nn(C)c(N2CCOCC2)c1CNCc1nccs1
Percent Effect [1]: -2.7% | Percent Effect [2]: 28.1%

O=C1CC(c2ccc(F)c(F)c2)c2snc(C(=O)O)c2N1 (stereo unspecified)
Percent Effect [1]: 3.57% | Percent Effect [2]: -5.34%

CC(C)Sc1nnc(CCNC(=O)OC(C)(C)C)o1
Percent Effect [1]: -0.987% | Percent Effect [2]: -76.8%

O=C(NCc1ccccn1)c1nnn(-c2ccc(Br)cc2)n1
Percent Effect [1]: -5.38% | Percent Effect [2]: -13.6%

COc1ccc(C(=O)N2CCCC2c2ccco2)cc1OC (stereo unspecified)
Percent Effect [1]: -3.37% | Percent Effect [2]: -11.3%

COCCN1C(=O)CC(N2CCN(c3ccc(F)cc3)CC2)C1=O (stereo unspecified)
Percent Effect [1]: 1.23% | Percent Effect [2]: -24.6%

N#Cc1ccc(CNCC(C(=O)N2CCOCC2)c2ccccc2)cc1 (stereo unspecified)
Percent Effect [1]: 24.2% | Percent Effect [2]: -26%

CSc1ccsc1C(=O)N1CCN(CC(C)(C)O)CC1
Percent Effect [1]: 2.72% | Percent Effect [2]: -13.5%

Cc1nn(CC(=O)N2CCCC2Cn2cccn2)c(C)c1Cl (stereo unspecified)
Percent Effect [1]: 0.155% | Percent Effect [2]: -3.65%
